# Compounds with a hit are over-represented: about 7% of the library has one in this group of screens.
# AHR act = AHR activators, primary screen, cell-based, luminescence, luciferase reporter, human; Aryl hydrocarbon receptor (Homo sapiens), P35869; AHR-responsive luciferase reporter cells; activation, % at 5 µM; 320,000 compounds, 2.5% hits; AID 2796, 2010; in the data active means activation above about 47%;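 further: 0% = vehicle wells and 100% = reference agonist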
# ADAM17 inh = ADAM17 inhibitors, primary screen, biochemical, QFRET. recombinant ADAM17, EDANS/DABCYL FRET peptide cleavage. inhibition, % at 6.95 µM. 370,000 compounds, 0.83% hits. AID 720648, 2013;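 active means inhibition above the mean of compounds lying between control limits plus 3 SD, set per campaign, cut at about 8.5% in these data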;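 further: 0% = DMSO-only wells as the low control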
# rCAG binder = binders of r(CAG) RNA repeats, primary screen, biochemical, fluorescence; inhibition, % at 3 µM; 370,000 compounds, 1.3% hits; AID 651821, 2012; r(CAG) RNA repeat, TO-PRO-1 dye displacement fluorescence;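 active means inhibition above the plate cutoff, the mean of all test compounds on that plate plus 3 SD, cut at about 35% in these data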;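 further: 0% = DMSO alone and 100% = 100 µM mitoxantrone as full dye displacement; higher means more dye released from RNA so lower well fluorescence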
# NR3A LBD binder = binders of NR3A ligand-binding domain, primary screen, biophysical, differential scanning fluorimetry, uHTS. 340,000 compounds, 2.5% hits. AID 1259313, 2017. NR3A LBD differential scanning fluorimetry, Tm shift; 0% = protein alone, 100% = glycine-bound protein. Tm shift relative to glycine control, % at 25 µM. Glutamate receptor ionotropic, NMDA 3A (GRIN3A) ligand-binding domain;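 active means melting temperature shift of at least 10% of the positive control shift, at one fixed dose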
# ADAM10 inh = human ADAM10 inhibitors, primary screen, biochemical, QFRET, HTS; recombinant ADAM10, EDANS/DABCYL FRET peptide cleavage, 3 h; inhibition, % at 7 µM; 370,000 compounds, 0.62% hits; AID 720582, 2013;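 active means inhibition above a per-campaign cutoff equal to the mean of compounds falling between control-based bounds plus 3 SD, cut at about 20% in these data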;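 further: 0% = DMSO wells while the 100% control is not disclosed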
# proKLK7 act = proKLK7 zymogen activators, primary screen, biochemical, fluorescence intensity | activation, % at 7 µM | Kallikrein-7 (Homo sapiens), P49862 | AID 652039, 2013 | 370,000 compounds, 0.9% hits | purified proKLK7, EDANS-DABCYL substrate fluorescence; 100% is mature enzyme control, 0% vehicle;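 active means activation above the mean of all tested compounds plus 3 SD, computed per campaign excluding outliers beyond control limits, cut at about 13% in these data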
# ADAM10 counter = ADAM10 inhibitors, counter-screen for ADAM17 exosite inhibitor project, biochemical, FRET, human ADAM10. shares compounds with ADAM17 inh. AID 743256, 2014. recombinant ADAM10, EDANS/DABCYL FRET peptide cleavage, 3 h. inhibition, % at 6.95 µM. 2,900 compounds, 47% hits;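 active means mean inhibition over the triplicate runs exceeds the activity threshold set in the earlier primary screen, cut at about 20% in these data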;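 further: 0% = DMSO wells and 100% = marimastat wells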
# ADAM17 confirm = ADAM17 inhibitors, hit retest, confirmation, biochemical, QFRET peptide cleavage. AID 743257, 2014. shares compounds with ADAM17 inh. 2,900 compounds, 65% hits. inhibition, % at 6.95 µM. recombinant ADAM17, EDANS/DABCYL QFRET peptide cleavage;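 active means mean inhibition across replicates above the hit cutoff set in the primary screen, cut at about 8.5% in these data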;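 further: 0% = DMSO wells and 100% = marimastat wells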
# Starred values were filed as active, the others as inactive; . = not tested or not shown.
SMILES,AHR act,ADAM17 inh,rCAG binder,NR3A LBD binder,ADAM10 inh,proKLK7 act,ADAM10 counter,ADAM17 confirm
C=C(C)COc1ccc(-c2[nH]ncc2-c2ccc(OC)c(OC)c2)c(O)c1,9,3,1,-1,1,-1,.,.
CCCOc1ccccc1C(=O)N(Cc1cccs1)C1CCS(=O)(=O)C1 (centres undefined),-2,10*,-2,-2,11,0,10,8
CC1(C(=O)NS(=O)(=O)c2ccc(C#N)cc2)CCN1C(=O)C1(c2ccc(Cl)cc2)CC1 (centres undefined),.,2,17,.,3,0,.,.
Cc1ccc(SCC(=O)OCC(=O)NCc2ccco2)cc1,1,9.2*,3,-1,-4,0,8,4
COc1ccc(C(C)C)cc1S(=O)(=O)Nc1ccccn1,0,10*,6,0,10,0,-15,-6
Cc1ccc(NC(=O)COc2ccc(Br)cc2CO)cc1,0,9.3*,0,-3,9,0,-6,0
CC1C(=O)C(C)C(c2cc(Cl)ccc2O)NC1c1cc(Cl)ccc1O (centres undefined),3,9.6*,6,27*,18,0,32*,17*
CC1CCN(C(=O)c2[nH]c(C(F)(F)F)nc2-c2ccccc2)CC1,.,-3,4,.,-7,-1,.,.
COc1ccc(NC(=O)c2cc(-c3ccccn3)nc3ccccc23)c(OC)c1,9,2,3,1,11,1,.,.
CC(C)c1cccc(-c2csc(C(O)c3cccc(Cl)c3)n2)c1 (centres undefined),.,9.7*,2,.,12,0,19,13*
CCCCNS(=O)(=O)c1ccc(NC(=O)C(Sc2ccccc2)c2ccccc2)cc1 (centres undefined),0,17*,12,21*,38*,1,46*,27*
CN(c1ncc(C(F)(F)F)cc1Cl)n1cc(C(N)=O)c2ccccc2c1=O,-2,0,0,-1,2,0,.,.
Cc1ccc(S(=O)(=O)N2CCC(C(=O)OC(C)C(=O)NCc3ccccc3)CC2)cc1C (centres undefined),-3,9.7*,0,1,15,0,7,7
CCCCN(Cc1ccccc1)S(=O)(=O)c1cc2c(cc1Br)CC(C)N2C(C)=O (centres undefined),.,11*,5,-3,17,1,16,12*
NC(=O)c1ccc(-c2ccc(N3C(c4ccsc4)=Cc4ccc(F)cc4C3CC(=O)c3ccco3)cc2)cc1 (centres undefined),.,-6,16,.,-33,-1,.,.
C#CCOCCOCCOCCNc1nc(N2CCN(C(=O)[C@H](CO)n3cc([C@@H](N)C(C)C)nn3)CC2)nc(N2CCN(C(=O)[C@H](CO)n3cc([C@@H](N)C(C)C)nn3)CC2)n1,.,-7,-3,1,-4,0,.,.
CC(=O)NC(c1cccc(F)c1)c1nc(/C=C/c2ccccc2)cs1 (centres undefined),.,11*,-1,.,9,1,11,6
Cc1cccc(/C=N/n2c(-c3ccncc3)n[nH]c2=S)c1,4,11*,4,4,10,0,12,4
COc1ccccc1C(=O)Nc1ccc(OCC(=O)N2CC(C)CC(C)C2)cc1 (centres undefined),-5,2,-4,0,-2,1,.,.
CCC1CCCCN1S(=O)(=O)c1ccc(NC(=O)C2CC(=O)N(C(C)(C)C)C2)cc1 (centres undefined),.,-1,2,1,-12,-1,.,.
CN1CCN(Cc2cc(=O)oc3ccc(Cl)cc23)CC1,2,-1,6,1,-9,0,.,.
CN(CCOc1ccc(Cl)cc1)C(=O)CNS(=O)(=O)c1ccc(N(C)C)c([N+](=O)[O-])c1,.,-3,2,-9,-5,0,.,.
CC(=O)Nc1ccc(CN(C)c2c(C)nc3ccc(C(=O)N4CCN(C(=O)c5ccco5)CC4)cn23)cc1,.,-1,0,.,-5,0,.,.
Cc1cccc(NC(=S)N=Nc2c(O)[nH]c3ccccc23)c1,23,9.9*,30,8,15,-1,27*,13*
CCOC(=O)C1=CN(Cc2cccc(F)c2)S(=O)(=O)NC1c1ccc(F)c(Cl)c1 (centres undefined),.,5,16,9,6,0,.,.
SMILES,AHR act,ADAM17 inh,rCAG binder,NR3A LBD binder,ADAM10 inh,proKLK7 act,ADAM10 counter,ADAM17 confirm
CCOC(=O)[C@@H]1[C@H]2COc3ccc(Br)cc3[C@H]2N2C(=O)N(c3ccc(C)cc3)C(=O)[C@]12C,-2,8.8*,3,-4,14,0,33*,22*
COc1cc(COC(=O)Oc2ccc(CNC(C)=O)cc2OC)c([N+](=O)[O-])cc1OC,2,10.0*,-3,1,15,0,3,3
CC1(c2nnc(Cc3ccccc3)o2)CC(c2ccc(C#N)cc2)=NO1 (centres undefined),1,9.0*,6,0,-4,0,-4,0
Fc1ccc(-c2nnn(Cc3ccc(F)cc3Cl)n2)cc1,2,1,-3,-1,3,0,.,.
O=C(CCNC(=O)c1ccccc1Cl)Nc1cc(C(F)(F)F)ccc1Cl,-4,-4,-5,-5,-3,0,.,.
CCc1cc(Cn2nc(-c3ccccc3)cc2C(=O)NCc2cccc(C(F)(F)F)c2)on1,2,-2,3,2,-4,-1,.,.
CCSc1nnc(NC(=O)CCc2ccc(OC)cc2)s1,4,9.1*,2,0,16,0,4,3
N#Cc1c(NC(=O)C2CC=CCC2C(=O)O)sc2c1CCCCCC2 (centres undefined),3,0,30,1,2,0,.,.
Cc1[nH]c2ccccc2c1C(=O)CSC(=S)N1CCCCC1,33,11*,15,4,17,0,12,8
CCN1C(=O)N[C@@H](CCc2ccccc2)[C@@H](C(=O)OC)[C@H]1C,15,9.8*,-3,-3,-1,1,7,7
O=C(NCCn1cc(SCc2ccc(F)cc2)c2ccccc21)c1c(F)cccc1F,13,9.3*,3,-1,12,0,41*,21*
O=C(CSc1ccc([N+](=O)[O-])cn1)Nc1nccs1,0,-2,0,0,4,0,.,.

# Compound activity: PubChem BioAssay, several laboratories
